Screening data from PubChem BioAssay.
This is a sample that favours compounds with a hit; in the whole collection about 22% have one here.
CYP2C19 activ: activators of human cytochrome P450 2C19 | P33261 | recombinant CYP2C19, luciferin-H EGE luminescence; hits give high values; 0 = fully inhibited enzyme, 1 = untreated enzyme | activation factor at 5 µM | 96,000 tested, under 10 active;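 active means activation factor of at least 2 at 5 µM in the primary screen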;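 further: 0 = wells with 2.5 mM tranylcypromine and 1 = vehicle-only wells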
Target sequence (P33261 whole entry, looked up): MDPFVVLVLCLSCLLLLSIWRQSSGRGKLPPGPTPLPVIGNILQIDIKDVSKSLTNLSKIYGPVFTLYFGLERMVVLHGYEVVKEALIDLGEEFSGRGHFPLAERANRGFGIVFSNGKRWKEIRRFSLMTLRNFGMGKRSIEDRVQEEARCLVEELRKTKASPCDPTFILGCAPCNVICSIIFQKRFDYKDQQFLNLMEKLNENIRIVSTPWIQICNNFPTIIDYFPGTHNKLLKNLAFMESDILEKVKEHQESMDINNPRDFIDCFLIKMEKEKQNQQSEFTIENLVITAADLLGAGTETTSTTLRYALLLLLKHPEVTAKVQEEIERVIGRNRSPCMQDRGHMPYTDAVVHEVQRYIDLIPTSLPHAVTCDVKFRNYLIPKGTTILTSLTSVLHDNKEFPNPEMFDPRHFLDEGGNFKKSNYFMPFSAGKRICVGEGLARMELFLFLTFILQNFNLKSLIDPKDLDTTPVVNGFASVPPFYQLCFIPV
cytoskel mod: modifiers of cytoskeleton assembly | hit rate 0.18% among 91,000 | HUVEC TNFa F-actin phalloidin imaging, high content | inhibition, % at 2 µM;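 active means inhibition above the batch mean plus 3 SD and confirmed as a hit by visual image inspection, cut at about 30% in these data, passing the limit was not always enough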
CYP2C19 inh: inhibitors of human CYP2C19. inhibition, % at 5 µM. AID 778. hit rate 21% among 96,000. CYP2C19 Supersomes, luciferin-H EGE luminescence, 30 min. P33261;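 active means CYP2C19 inhibition above a set limit at 5 µM in the primary screen, cut at about 50% in these data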;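 further: plate controls were negative control wells for no effect and 2.5 mM tranylcypromine positive control for full effect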
CYP2C9 inhib: blocks human cytochrome P450 2C9; AID 777; CYP2C9 Supersomes, luciferin-H conversion, luminescence; P11712; hit rate 20% among 96,000; inhibition, % at 5 µM;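 active means blocking of liver enzyme CYP2C9 beyond about 50% at 5 µM, limit read from the data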
E-sel TNF inh: blocks E-selectin expression induced by TNF alpha; inhibition, % at 2 µM; hit rate 0.71% among 120,000; HUVEC TNFa-induced E-selectin immunofluorescence, high content;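 active means inhibition above the batch mean plus 3 SD, and confirmed as a hit on visual image review, cut at about 43% in these data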;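 further: 0% = TNF-stimulated DMSO wells and 100% = unstimulated control wells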
CYP2C9 activ: increases human cytochrome P450 2C9 activity; recombinant CYP2C9, luciferin-H conversion, luminescence; hits give high values; factor 1 = untreated enzyme, 0 = blocked; activation factor at 5 µM; hit rate 1.4% among 96,000;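 active means activation factor of 2 or more for CYP2C9 at a 5 µM dose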;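 further: 0 = sulfaphenazole-blocked wells and 1 = vehicle-only wells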
* marks the source's active call; other numbers are inactive results; x = no result shown.

SMILES	CYP2C19 activ	cytoskel mod	CYP2C19 inh	CYP2C9 inhib	E-sel TNF inh	CYP2C9 activ
COc1ccc(Cl)cc1S(=O)(=O)NCc1cccs1	0	-15.6	97.2*	-148.8	-33.2	2.5*
COc1ccc(OC)c(NC(=O)CSc2nnc(N)s2)c1	0.5	-11.6	50.3*	32.0	-4.0	0.7
Cc1cc(C)c(C#N)c(SCCS(=O)(=O)c2ccc(C(C)(C)C)cc2)n1	0.3	-12.0	69.5*	89.0*	17.0	0.1
COc1ccc(S(=O)(=O)NNC(=O)c2ccccc2-n2cccc2)cc1	x	x	x	x	48.4	x
CCOc1ccc(NC(=O)CCN2CCN(c3ccccc3F)CC2)cc1	0.5	-12.4	50.6*	67.5*	x	0.3
Cc1cc(C)c(S(=O)(=O)N(C)CC(N)=O)c(C)c1	1.1	13.5	-9.5	-38.0	-1.1	1.4
Cn1c(=O)n(C)c2cc(S(=O)(=O)O)ccc21	1.1	-5.1	-6.1	-7.1	16.3	1.1
O=C(NC(c1ccccc1)c1ccccc1)C1CCCN(S(=O)(=O)c2cnc[nH]2)C1 (stereo not drawn)	0.7	8.6	31.0	76.4*	-4.7	0.2
CCOC(=O)C1=C(O)/C(=C/c2cc(OC)c(OC)c(OC)c2)SC1=Nc1ccc(OC)cc1	x	x	x	x	-53.1	x
CCCCOc1ccc(-c2nnn(CC(=O)Nc3ncc(CC(=O)OCC)s3)n2)cc1	0.8	-32.1	21.2	76.0*	5.3	0.2
CCOC(=O)C1=C(O)/C(=C/c2ccc(C)o2)SC1=NC(=O)c1ccccc1C	x	-13.8	x	x	23.6	x
O=C(NCCc1c[nH]c2ccccc12)c1ccc(S(=O)(=O)NCc2ccco2)cc1	0.2	6.3	83.5*	83.5*	4.4	0.2
COc1ccc(OC)c(CN(CCCN2CCOCC2)C(=O)Nc2ccccc2)c1	x	3.4	x	x	8.7	x
Cc1cc(C)nc(N(C#N)CN2C(=O)c3ccccc3S2(=O)=O)n1	0.8	26.8	23.5	-70.1	x	1.7
CSC1=C(C#N)C(CC(C)C)C(C(C)=O)=C(C)N1 (stereo not drawn)	0.2	-5.2	81.5*	48.8	-8.1	0.5
COc1ccc(Cl)cc1NC(=O)COc1cccc(-n2cnnn2)c1	0.7	-34.5	28.6	-234.2	4.4	3.3*
CC(C)[C@H](NC(=O)c1ccco1)C(=O)OCC(=O)NC12CC3CC(CC(C3)C1)C2	x	x	x	x	6.2	x
c1ccc(C2=Nc3ccccc3SC2c2nc3ccccc3[nH]2)cc1 (stereo not drawn)	0.6	15.3	44.6	33.5	-9.3	0.7
C=CCN1C(=O)C(C)(C)N(C(C)=O)c2ccccc21	x	x	x	x	2.2	x
O=C(Cn1cccc1C(=O)c1ccccc1)NCc1cccs1	0.3	19.9	73.2*	1.5	40.1	1
CCS(=O)(=O)NCCc1csc(-c2ccccc2)n1	0.3	38.6	72.8*	13.2	0.0	0.9
Cc1nn2c(-c3cccc(NC(=O)CSc4nc5ccccc5o4)c3)nnc2c2ccccc12	0	6.0	98.4*	92.4*	31.3	0.1
Cc1nc(N2CCN(Cc3ccccc3)CC2)nc2c1C(=O)CC(C)C2 (stereo not drawn)	0.4	0.4	60.6*	76.8*	-17.2	0.2
CC1(C)CCCN(C(=O)N2c3ccccc3Sc3ccccc32)C1	0.8	6.8	16.4	6.9	x	0.9
Cc1cc(=O)[nH]c(SCC(=O)c2ccc(C)c(C)c2)n1	0.7	-8.8	29.9	46.1	x	0.5
Cc1ccccc1C(=O)N1CCN(c2ccc([N+](=O)[O-])c(N3CCOCC3)c2)CC1	0.5	6.6	54.6*	58.7*	16.7	0.4
Cc1occc1-c1nnc(SCC(=O)Nc2ccccc2-c2ccccc2)n1C	0.2	4.4	76.5*	76.1*	-2.2	0.2
O=C(COc1ccc(Cl)cc1)Nc1ccc(Cc2ccncc2)cc1	x	x	x	x	14.0	x
O=C(CN1CCOc2ccccc21)N1CCN(c2cccc(Cl)c2)CC1	x	0.5	x	x	-1.6	x
